The source of these data is PubChem BioAssay (NCATS).

The target in experiment [1] is Lysosomal acid glucosylceramidase (Homo sapiens) (UniProt P04062). In words: Glucocerebrosidase-p2 (AID 348; in the data active = potency below about 10 µM; also: potency is read from the fitted curve at half-maximal effect). Particulars: purified GBA, blue fluorogenic substrate, 40 min. An outline of the steps: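 Normal human glucocerebrosidase (0.2 nM) with blue fluorogenic substrate (80 uM final) in citrate/phosphate pH 5.9 with 10mM sodium taurocholate, 0.01% tween-20; 40 min RT, NaOH/glycine stop; fluorescence Ex 365/Em 440; AC50 from a titration from 0.6 nM upwards.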

Experiment [2] can be described thus: AP1 Signaling Pathway (AID 357; active = well fitted curve in either direction with a large enough effect, not every such curve was filed as active; also: % is scaled to controls: 0 for no effect and ±100 for the full control effect). The note with it: ME-180 AP-1-bla reporter, EGF-induced, beta-lactamase ratio, 5 h; at 7.69 µM (top of the series) unless noted. In outline: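 Modulation of EGF-driven AP-1 transcription was assessed with a beta-lactamase reporter in ME-180 cells. Compound and EC50 EGF were co-incubated 5 hours at 37 °C before 2.5-hour CCF4 loading at room temperature and dual-emission reading.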

Experiment [3] can be described thus: NFAT Signaling Pathway (AID 444; active = well fitted curve in either direction with a large enough effect, not every such curve was filed as active;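 also: carbachol stimulus at about its EC50 of 1 µM final; % is scaled to controls: 0 for no effect and ±100 for the full control effect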). Particulars: Jurkat NFAT-bla M1, carbachol, beta-lactamase ratio, 5 h; at 7.69 µM (top of the series) unless noted. In outline:
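Jurkat cells with NFAT-driven β-lactamase reporter and co-expressed M1 receptor, stimulated with carbachol (final 1 uM, ~EC50), compound titration, 5 h at 37 °C. CCF4 loaded 1 h at RT; 460/530 nm ratio gave %activity and AC50.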

Experiment [4] deals with Glucocorticoid receptor (Homo sapiens) (UniProt P04150). The experiment in a line: GR-EFC Redistribution (AID 451; calls by dose curve; also: potency is read from the fitted curve at half-maximal effect). The note with it: CHO-K1 GR-EFC translocation, beta-gal luminescence, 2 h. In outline:
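CHO-K1 cells expressing nuclear EA and GR-ED fragments of b-gal; compounds titrated up to 46 uM final, 2 h at 37 C. GR nuclear translocation read as complemented b-gal luminescence after 1 h RT detection.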

For experiment [5], the target named is Mitogen-activated protein kinase 10 (Mus musculus) (UniProt Q61831). The experiment in a line: JNK3 AlphaScreen Assay (AID 530; active = well fitted curve in either direction with a large enough effect, not every such curve was filed as active;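 also: kinase came from lysate of stimulated human HepG2 cells; signal reports phosphorylation of biotinylated GST-cJun 1-79 at Ser73 with 10 µM ATP; % is scaled to controls: 0 for no effect and ±100 for the full control effect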). Particulars: JNK3 lysate, c-Jun phosphorylation; series mostly up to 57.1 µM. An outline of the steps: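 Activity was read by AlphaScreen after JNK3-containing HepG2 lysate (cytokine pre-activated) phosphorylated biotinylated GST-cJun with 10 uM ATP at room temperature. Phospho-Ser73 cJun antibody with Protein-A acceptor beads provided detection.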
For orientation: Alpha assays give light when donor and acceptor beads are brought close together.

The target of experiment [6] is Dual specificity protein kinase CLK4 (Homo sapiens) (UniProt Q9HAZ1). In words: qHTS Assay for Inhibitors of CDC-like Kinase 4 (Kinase-Glo Assay) (AID 1770). Also: % is scaled to controls: 0 for no effect and ±100 for the full control effect; nearly all actives have a fitted effect of over 65% in size. Particulars: recombinant Clk4, Kinase-Glo ATP depletion luminescence; series mostly up to 66.7 µM. In outline: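 Recombinant human Clk4 (25 nM) phosphorylated RS repeat peptide (100 uM) with 1 uM ATP in Tris pH 7.5/MgCl2/EGTA/DTT/Triton buffer for 4.5 h at room temperature. Residual ATP was quantified by Kinase-Glo luciferase luminescence.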

For experiment [7] the target is unchanged. The experiment in a line: qHTS Assay for Inhibitors of CDC-like Kinase 4 (ADP-Glo Assay) (AID 1771). Also: % is scaled to controls: 0 for no effect and ±100 for the full control effect; nearly all actives have a fitted effect of over 70% in size. The note with it: recombinant CLK4, ADP-Glo luminescence; series mostly up to 80 µM. In outline:
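Compounds are pin-transferred onto substrate mix (100 uM RS peptide, 1 uM ATP), then 25 nM Clk4 is added. After 1 hr at room temperature, ADP-Glo reagent runs 45 min, detection reagent 30 min, then luminescence is read.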
A general note: Quantitative high-throughput screening tests each substance at several concentrations.

Experiment [8] has the same target. In words: qHTS Assay for Inhibitors of CDC-like Kinase 4 (ADP-FP Assay) (AID 1795). Also: % is scaled to controls: 0 for no effect and ±100 for the full control effect; nearly all actives have a fitted effect of over 60% in size. Particulars: Transcreener ADP fluorescence polarization; series mostly up to 50 µM. In outline:
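Recombinant human Clk4 (6.25 nM) phosphorylated RS repeat peptide (100 uM) with 1 uM ATP in Tris pH 7.5/MgCl2/EGTA/DTT/Triton buffer for one hour. ADP was quantified by Transcreener competitive fluorescence polarization against an ADP calibration curve.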

Experiment [9] concerns the target Ubiquitin carboxyl-terminal hydrolase 1 (Homo sapiens) (UniProt O94782). In words: Inhibitors of USP1/UAF1: Pilot qHTS (AID 504865).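 Also: rhodamine fluorescence freed from ubiquitin-rhodamine substrate followed over time; top concentration of the series differs between compounds; % is scaled to controls: 0 for no effect and ±100 for the full control effect; nearly all actives have a fitted effect of over 35% in size.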 Particulars: purified USP1/UAF1, Ub-rhodamine cleavage fluorescence; series mostly up to 54.9 µM. In outline:
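USP1/UAF1 complex (1nM) preincubated with compound 15 min at room temperature, then Ub-Rho substrate (150nM final) added. Fluorescence read kinetically at 480/540 nm, 6 reads every 60 seconds. Buffer: 50mM HEPES pH 7.8, 0.5mM EDTA, 0.1 mg/ml BSA, 1mM TCEP, 0.01% Tween-20.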

Experiment [10] in a line: Primary qHTS for small molecule stabilizers of the endoplasmic reticulum resident proteome: Secreted ER Calcium Modulated Protein (SERCaMP) assay (AID 1508630). Also: % is scaled to controls: 0 for no effect and ±100 for the full control effect. The note with it: SH-SY5Y GLuc-SERCaMP (Gaussia luciferase released on ER calcium loss) secretion, thapsigargin, luminescence; series mostly up to 38.4 µM. In outline: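 The SH-SY5Y reporter protocol was run at 3 concentrations up to 38.3 uM (primary) or 11 concentrations (follow-up): 16 h compound, 100 nM thapsigargin for 4 h, then extracellular luciferase luminescence.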

Experiment [11] has as its target Cytochrome P450 1A2 (Homo sapiens) (UniProt P05177). The experiment in a line: p450-cyp1a2 (AID 410; calls by dose curve; also: potency is read from the fitted curve at half-maximal effect). The note with it: recombinant CYP1A2, luciferin-ME demethylation, luminescence; series mostly up to 57 µM. In outline: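 O-Demethylation of luciferin 6' methyl ether by human CYP1A2 is monitored as luciferase luminescence. Substrate sits at Km (100uM); enzyme is 20nM. Values are scaled to 57 uM furafylline as maximal inhibition.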

Experiment [12] in a line: Stat Signaling Pathway (AID 446; active = well fitted curve in either direction with a large enough effect, not every such curve was filed as active). Particulars: ME-180 SIE beta-lactamase reporter, IL-6 stimulated, 5 h; at 7.69 µM (top of the series) unless noted. In outline: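 FRET read-out (405 nm excitation, 460/530 nm emission) of a beta-lactamase reporter under a STAT-inducible element in ME-180 cervical carcinoma cells. Cells with compound receive 40 pM IL-6 for 5 h. Values are normalised to AC90 stimulation and AC90 JAK-inhibitor controls.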

The target in experiment [13] is Glucocorticoid receptor (Homo sapiens) (UniProt P04150). The experiment in a line: GR-GFP Redistribution (AID 450;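 active = compounds whose dose series gives a full or clear partial fitted curve of increased nuclear translocation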; also: potency is read from the fitted curve at half-maximal effect). Particulars: U2OS GR-GFP nuclear translocation, laser cytometry, 2 h.
Experiment [14] addresses 3',5'-cyclic-AMP phosphodiesterase 4B (Homo sapiens) (UniProt Q07343). In words: qHTS Assay for Inhibitors of PDE-IV (AID 607; active = well fitted activation curve with a large enough effect in the main read-out, with a control signal flat, not every such curve was filed as active; also: % of control where 0% means no effect). Particulars: HEK293 ACTOne CNG channel cells, membrane potential fluorescence; series mostly up to 22.9 µM. An outline of the steps: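 Cell-based read-out of cAMP via a modified cyclic nucleotide-gated channel and membrane potential dye (535/590 nm) in HEK293 cells expressing PDE4 endogenously. Compounds tested up to 22.9 uM final; 100 uM RO 20-1724 reference.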

The target in experiment [15] is Cytochrome P450 3A4 (Homo sapiens) (UniProt P08684). In words: qHTS Assay for Activators of Cytochrome P450 3A4 (AID 885). Also: nearly all actives have a fitted effect of over 65% in size. Particulars: recombinant CYP3A4, Luciferin-PPXE luminescence, 60 min; series mostly up to 57.1 µM. In outline: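 Luminescent readout of luciferin formed from 25 uM Luciferin-PPXE (KM level) by 20 nM CYP3A4 in 200 mM KPO4, with 60 min NADPH-driven reaction at room temperature after 10 min compound exposure. Ketoconazole (57 uM) defined 100% inhibition.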

Experiment [16] in a line: qHTS Assay for Identification of Small Molecule Agonists for Hypoxia Response Element Signaling Pathway (AID 914; active = well fitted activation curve with a large enough effect in the signal ratio, with a control signal flat, not every such curve was filed as active; the % refers to the signal ratio; also: % of control where 0% means no effect). The note with it: ME-180 (cervical carcinoma) HRE-bla reporter, beta-lactamase ratio, CoCl2, 17 h; activation: active compounds read high. In outline: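 In Opti-MEM containing 0.5% dialyzed FBS and 10 mM HEPES, ME-180 HRE-bla cells received a compound titration and EC50 CoCl2. They were incubated 17 hours, then CCF4-loaded 2.5 hours at room temperature before ratio reading.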

Values without a mark were called inactive. Records with an inconclusive call do not appear. Active and inactive are the calls of the source. Unless noted, calls follow the shape of the dose curve; as a rule, active = well fitted curve in the direction sought with a large enough effect; inconclusive = small, poorly fitted or top-dose-only effect, or another doubt; inactive = no such curve, though single readings can be large; an effect the other way counts as inactive or inconclusive.

Cytochrome P450 1A2 (Homo sapiens), sequence (P05177 whole entry, looked up): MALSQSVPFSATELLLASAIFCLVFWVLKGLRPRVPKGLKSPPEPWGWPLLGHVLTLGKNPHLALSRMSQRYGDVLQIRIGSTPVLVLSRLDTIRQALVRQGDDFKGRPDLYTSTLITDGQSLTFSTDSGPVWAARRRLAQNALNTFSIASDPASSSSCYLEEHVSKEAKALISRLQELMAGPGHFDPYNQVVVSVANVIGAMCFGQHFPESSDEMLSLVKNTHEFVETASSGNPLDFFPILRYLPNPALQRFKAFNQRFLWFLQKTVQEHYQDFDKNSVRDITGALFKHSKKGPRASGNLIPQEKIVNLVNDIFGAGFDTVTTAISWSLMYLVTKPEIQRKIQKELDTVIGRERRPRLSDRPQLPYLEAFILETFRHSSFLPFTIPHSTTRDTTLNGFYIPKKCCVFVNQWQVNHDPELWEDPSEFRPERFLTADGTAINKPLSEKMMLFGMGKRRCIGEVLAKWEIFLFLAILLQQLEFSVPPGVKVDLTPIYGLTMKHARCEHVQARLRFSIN
Glucocorticoid receptor (Homo sapiens), sequence (P04150 whole entry, looked up, the tested form may be a part): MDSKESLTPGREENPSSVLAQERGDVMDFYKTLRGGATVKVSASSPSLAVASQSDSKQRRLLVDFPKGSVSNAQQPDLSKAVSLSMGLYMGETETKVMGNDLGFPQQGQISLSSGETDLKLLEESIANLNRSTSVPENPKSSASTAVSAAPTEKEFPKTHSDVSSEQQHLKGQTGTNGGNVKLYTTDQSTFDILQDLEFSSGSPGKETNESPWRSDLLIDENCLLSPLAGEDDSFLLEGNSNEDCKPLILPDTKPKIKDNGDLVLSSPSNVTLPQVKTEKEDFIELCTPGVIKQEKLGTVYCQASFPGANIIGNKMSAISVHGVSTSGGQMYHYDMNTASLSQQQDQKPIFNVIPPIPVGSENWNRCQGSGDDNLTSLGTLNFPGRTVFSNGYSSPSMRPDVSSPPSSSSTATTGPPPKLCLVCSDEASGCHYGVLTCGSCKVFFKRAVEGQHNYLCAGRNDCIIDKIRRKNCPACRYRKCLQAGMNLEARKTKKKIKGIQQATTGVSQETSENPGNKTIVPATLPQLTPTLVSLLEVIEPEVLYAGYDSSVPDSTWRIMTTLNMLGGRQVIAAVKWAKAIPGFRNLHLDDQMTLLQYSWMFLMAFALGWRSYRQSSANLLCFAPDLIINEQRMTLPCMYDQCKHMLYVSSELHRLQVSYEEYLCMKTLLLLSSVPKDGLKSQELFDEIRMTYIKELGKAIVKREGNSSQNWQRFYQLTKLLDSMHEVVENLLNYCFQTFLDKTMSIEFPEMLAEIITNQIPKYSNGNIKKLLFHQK
3',5'-cyclic-AMP phosphodiesterase 4B (Homo sapiens), sequence (Q07343 whole entry, looked up): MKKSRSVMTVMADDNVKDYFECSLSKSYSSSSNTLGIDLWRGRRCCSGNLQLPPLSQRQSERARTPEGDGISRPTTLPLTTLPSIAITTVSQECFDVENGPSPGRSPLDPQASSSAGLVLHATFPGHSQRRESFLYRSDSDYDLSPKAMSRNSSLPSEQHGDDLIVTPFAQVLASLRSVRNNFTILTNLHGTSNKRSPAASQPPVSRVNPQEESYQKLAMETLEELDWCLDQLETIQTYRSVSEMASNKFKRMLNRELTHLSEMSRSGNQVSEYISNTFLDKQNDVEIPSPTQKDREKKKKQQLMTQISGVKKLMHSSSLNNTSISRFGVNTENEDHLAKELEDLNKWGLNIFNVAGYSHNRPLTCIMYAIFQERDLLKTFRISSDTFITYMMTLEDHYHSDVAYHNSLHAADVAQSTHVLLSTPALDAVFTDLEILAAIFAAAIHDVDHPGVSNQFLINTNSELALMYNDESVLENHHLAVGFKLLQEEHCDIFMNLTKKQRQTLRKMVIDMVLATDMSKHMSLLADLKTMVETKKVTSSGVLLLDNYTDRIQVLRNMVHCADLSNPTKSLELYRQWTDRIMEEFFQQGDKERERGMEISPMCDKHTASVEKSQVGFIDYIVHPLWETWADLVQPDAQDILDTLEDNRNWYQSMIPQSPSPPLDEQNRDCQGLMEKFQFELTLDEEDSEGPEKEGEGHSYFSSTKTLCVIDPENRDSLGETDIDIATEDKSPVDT
Cytochrome P450 3A4 (Homo sapiens), sequence (P08684 whole entry, looked up): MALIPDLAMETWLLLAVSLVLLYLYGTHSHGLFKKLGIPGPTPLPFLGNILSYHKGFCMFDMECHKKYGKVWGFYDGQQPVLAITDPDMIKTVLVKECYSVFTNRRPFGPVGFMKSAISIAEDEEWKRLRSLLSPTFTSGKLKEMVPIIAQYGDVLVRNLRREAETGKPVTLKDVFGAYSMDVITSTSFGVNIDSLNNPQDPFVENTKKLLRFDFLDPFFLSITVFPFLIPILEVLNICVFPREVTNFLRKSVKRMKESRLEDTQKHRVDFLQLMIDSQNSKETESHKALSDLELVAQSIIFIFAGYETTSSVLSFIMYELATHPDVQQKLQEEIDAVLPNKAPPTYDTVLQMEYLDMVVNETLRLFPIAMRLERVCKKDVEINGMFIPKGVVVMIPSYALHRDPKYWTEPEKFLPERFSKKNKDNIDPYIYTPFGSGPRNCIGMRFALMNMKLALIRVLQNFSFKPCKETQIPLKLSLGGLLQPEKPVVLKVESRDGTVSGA
Lysosomal acid glucosylceramidase (Homo sapiens), sequence (P04062 whole entry, looked up): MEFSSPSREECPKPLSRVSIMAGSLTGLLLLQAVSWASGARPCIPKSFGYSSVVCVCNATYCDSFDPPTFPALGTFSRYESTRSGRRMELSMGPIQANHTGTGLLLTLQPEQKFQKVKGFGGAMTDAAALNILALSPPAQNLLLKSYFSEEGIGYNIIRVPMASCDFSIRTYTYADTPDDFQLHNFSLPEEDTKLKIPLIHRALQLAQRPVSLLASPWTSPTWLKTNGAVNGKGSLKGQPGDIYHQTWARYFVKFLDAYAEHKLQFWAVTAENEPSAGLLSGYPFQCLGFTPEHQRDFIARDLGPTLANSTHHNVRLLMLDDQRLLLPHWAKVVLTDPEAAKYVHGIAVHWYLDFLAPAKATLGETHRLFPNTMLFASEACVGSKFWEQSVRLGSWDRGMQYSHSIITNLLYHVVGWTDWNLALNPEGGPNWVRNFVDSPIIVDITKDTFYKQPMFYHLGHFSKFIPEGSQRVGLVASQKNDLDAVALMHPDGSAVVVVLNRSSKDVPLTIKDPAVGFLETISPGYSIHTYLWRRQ
Ubiquitin carboxyl-terminal hydrolase 1 (Homo sapiens), sequence (O94782 whole entry, looked up): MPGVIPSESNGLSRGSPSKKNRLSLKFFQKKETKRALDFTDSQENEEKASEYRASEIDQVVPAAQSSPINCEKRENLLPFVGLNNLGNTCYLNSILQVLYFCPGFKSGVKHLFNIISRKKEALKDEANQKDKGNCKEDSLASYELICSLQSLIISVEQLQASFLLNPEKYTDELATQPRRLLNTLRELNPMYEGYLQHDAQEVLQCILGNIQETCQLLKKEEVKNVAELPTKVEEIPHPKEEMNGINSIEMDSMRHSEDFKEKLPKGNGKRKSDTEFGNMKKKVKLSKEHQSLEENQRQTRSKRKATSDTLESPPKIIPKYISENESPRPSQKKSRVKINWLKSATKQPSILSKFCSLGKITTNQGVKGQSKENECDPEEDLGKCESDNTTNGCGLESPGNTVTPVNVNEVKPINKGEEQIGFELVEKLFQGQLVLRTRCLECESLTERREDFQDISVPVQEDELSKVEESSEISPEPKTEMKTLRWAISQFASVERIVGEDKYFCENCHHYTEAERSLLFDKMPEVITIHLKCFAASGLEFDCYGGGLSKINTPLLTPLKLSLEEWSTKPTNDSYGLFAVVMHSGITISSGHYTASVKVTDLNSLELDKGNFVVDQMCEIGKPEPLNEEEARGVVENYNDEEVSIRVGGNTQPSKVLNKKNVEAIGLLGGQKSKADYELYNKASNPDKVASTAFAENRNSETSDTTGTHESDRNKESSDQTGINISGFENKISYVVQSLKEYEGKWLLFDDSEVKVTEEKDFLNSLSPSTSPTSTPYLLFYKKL
Dual specificity protein kinase CLK4 (Homo sapiens), sequence (Q9HAZ1 whole entry, looked up): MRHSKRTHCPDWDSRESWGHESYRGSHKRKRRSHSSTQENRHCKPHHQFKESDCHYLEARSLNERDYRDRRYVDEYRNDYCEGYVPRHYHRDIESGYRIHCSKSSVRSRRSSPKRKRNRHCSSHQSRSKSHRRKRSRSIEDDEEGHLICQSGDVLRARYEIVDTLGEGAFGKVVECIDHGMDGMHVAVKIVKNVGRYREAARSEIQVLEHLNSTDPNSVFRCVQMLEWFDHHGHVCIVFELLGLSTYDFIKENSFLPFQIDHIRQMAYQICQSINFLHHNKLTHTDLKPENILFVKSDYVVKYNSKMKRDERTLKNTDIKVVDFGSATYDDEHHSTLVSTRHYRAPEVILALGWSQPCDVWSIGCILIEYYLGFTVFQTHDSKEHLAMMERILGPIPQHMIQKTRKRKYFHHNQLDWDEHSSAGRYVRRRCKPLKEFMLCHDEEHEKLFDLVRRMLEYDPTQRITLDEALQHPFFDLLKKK

On to `COCCn1c(=O)c(CCc2ccccc2)nc2cnc(Nc3ccccc3)nc21`, for which the Potency was over 11.4 µM in experiment [1] and over 46 µM in experiment [4]. Moreover, the activity change, negative = inhibition in [2] is 16.9%; in [3] it was 10.5%. The Potency entry in experiment [5], in [6], in experiment [7], in experiment [8] and in [9] was “inactive” in each case. In experiment [10], the result was inactive.

Regarding `N#CCCn1c(=O)c(-c2cccs2)nc2cnc(Nc3ccccc3)nc21`, the Potency in experiment [1] was over 11.4 µM; in [11] it was 5.01 µM (active); in experiment [13] it was over 9.22 µM; in experiment [4], over 46 µM. Moreover, the activity change, negative = inhibition in experiment [3] is -22.7%. The activity, negative = inhibition in experiment [12] was -25%. The Potency entry in experiment [5], in experiment [14], in [15], in [6], in experiment [7] and in experiment [8] was “inactive” each time. The Potency entry in experiment [9] was “inactive”. For the same molecule, in experiment [10], the result was inactive.

Regarding `COc1ccc(Oc2ncc3ncc(=O)n(C4CC4)c3n2)cc1`, the Potency in experiment [1] is over 11.4 µM; in experiment [11] it was 5.01 µM (active); in experiment [13] it was over 9.22 µM; in [4], over 46 µM. The activity change, negative = inhibition in experiment [3] was 5.04%. Moreover, in experiment [12], the activity, negative = inhibition was -19.9%. Besides, the Potency result in experiment [5], in experiment [14], in experiment [15], in [6], in experiment [7] and in [8] was “inactive” in each case. Besides, the Potency entry in [9] is “inactive”. For the same molecule, the activation in experiment [16] is -9.06%. For the same molecule, the outcome in experiment [10] was inactive.

`COCCn1c(=O)c(-c2cc(F)cc(F)c2)nc2cncnc21`: the Potency in [1] was over 11.4 µM; in experiment [11], 2 µM (active); in [13] it was over 9.22 µM; in [4] it was over 46 µM. Further, in experiment [3], the activity change, negative = inhibition was 1.95%. Moreover, in experiment [12], the activity, negative = inhibition is -7.77%. The Potency entry in experiment [5], in experiment [14], in experiment [15], in experiment [6], in experiment [7] and in experiment [8] was “inactive” in each case. In addition, the Potency result in [9] was “inactive”. The result in experiment [10] was inactive.

On to `O=c1c(CCc2ccccc2)nc2cnc(N3CCOCC3)nc2n1C1CC1`, for which the results for the Potency in experiment [1] and in experiment [4] were over 11.4 µM and over 46 µM, respectively. Also, the activity change, negative = inhibition in [2] was -19.2%; in experiment [3], 4.06%. In experiment [12], the activity, negative = inhibition is 3.71%. Moreover, the Potency entry in [5], in experiment [6], in [7], in [8] and in [9] was “inactive” each time. For the same molecule, the result in experiment [10] was inactive.

Take `COCCn1c(=O)c(-c2ccc(OC)cc2)nc2cnc(N3CCOCC3)nc21`: the Potency in [1] was over 11.4 µM; in [4], over 46 µM. The activity change, negative = inhibition in [2] was -13.6%; in experiment [3] it was 8.4%. The activity, negative = inhibition in experiment [12] was 25.9%. The Potency entry in experiment [5], in experiment [14], in experiment [6], in experiment [7], in experiment [8] and in experiment [9] was “inactive” in each case. Also, the result in experiment [10] was inactive.

On to `CN(C)c1ncc2nc(-c3cccs3)c(=O)n(Cc3cccs3)c2n1`, for which the Potency in experiment [1] was over 11.4 µM; in [13], over 9.22 µM; in experiment [4], over 46 µM. Further, the activity change, negative = inhibition in experiment [2] was 21.5%. The Potency result in experiment [5], in experiment [14], in experiment [15], in experiment [6], in experiment [7] and in experiment [8] was “inactive” in each case. For the same molecule, the Potency result in experiment [9] is “inactive”. Further, in experiment [10], the result was inactive.
